Results filed as inconclusive are left out. The source made the active and inactive calls. Calls come from the whole dose curve.

Chain of Polyunsaturated fatty acid lipoxygenase ALOX15 (Homo sapiens) (P16050 whole entry, looked up): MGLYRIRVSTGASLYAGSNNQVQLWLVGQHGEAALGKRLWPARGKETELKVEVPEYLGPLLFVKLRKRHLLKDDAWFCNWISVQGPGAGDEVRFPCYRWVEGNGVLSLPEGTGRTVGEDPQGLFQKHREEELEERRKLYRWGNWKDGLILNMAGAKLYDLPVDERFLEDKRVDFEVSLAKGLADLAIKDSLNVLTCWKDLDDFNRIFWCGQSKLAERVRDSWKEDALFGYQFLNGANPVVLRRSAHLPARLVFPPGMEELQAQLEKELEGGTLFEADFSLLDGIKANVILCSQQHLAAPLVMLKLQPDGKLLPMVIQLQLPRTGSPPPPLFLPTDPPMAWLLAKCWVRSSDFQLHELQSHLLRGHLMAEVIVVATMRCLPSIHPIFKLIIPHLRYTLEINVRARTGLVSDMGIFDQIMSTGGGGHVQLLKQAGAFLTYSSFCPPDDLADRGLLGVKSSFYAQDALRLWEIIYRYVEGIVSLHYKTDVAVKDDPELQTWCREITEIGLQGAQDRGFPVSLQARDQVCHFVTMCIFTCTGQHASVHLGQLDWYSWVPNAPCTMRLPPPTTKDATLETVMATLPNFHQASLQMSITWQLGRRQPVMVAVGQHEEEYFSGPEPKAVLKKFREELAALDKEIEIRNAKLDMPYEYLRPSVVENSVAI

The assay has as its target Polyunsaturated fatty acid lipoxygenase ALOX15 (Homo sapiens) (UniProt P16050). In words: Inhibitors of 12-hLO (12-human lipoxygenase): 15hLO-1 Cuvette-Based Inhibition Counterscreen Assay for 12hLO Followup Compounds. As to conditions: purified 15hLO-1, UV 234 nm product formation. The procedure: Human lipoxygenase 15hLO-1 is a member of the closely related lipoxygenase family of enzymes which catalyze the site-specific oxidation of arachidonic acid to various hormone precursor molecules and as such is a candidate for drug development in a variety of disease areas, such as cancer and inflammation. The enzyme activity of 15hLO-1 was determined by a direct measurement of product formation by monitoring the absorbance at 234 nm in a 2 mL cuvette. IC50 values of inhibitors were obtained by measuring the enzymatic rate at a variety of concentrations (Carroll et al, Segraves et al). A purified preparation of human 15hLO-1 was supplied by Professor Ted Holman, University of California, Santa Cruz. This assay was run against 12hLO followup compounds with the goal of identifying selective 12hLO inhibitors. Assay Provider: Holman, T.R., University of California, Santa Cruz Screening Center PI: Austin, Christopher P. Screening Center: NIH Chemical Genomics Center
For control experiments, 2 mL of substrate buffer (10 uM arachidonic acid / 25 mM HEPES / 0.01% (v/v) Triton X-100, pH 8.0) was aliquoted in a cuvette with a magnetic stir bar. After equilibrium was ensured, an aliquot of inhibitor solvent was added (DMSO), and equilibrium was once again assured. The reaction was started by adding enzyme to the cuvette and the reaction was followed until completed. The inhibition experiments were performed as above, except the actual inhibitory compound was added instead of vehicle. To achieve an IC50, typically 5 concentrations of the inhibitor were studied. If the inhibitor concentration was constant, then five different reaction volumes were used. Step \ Parameter \ Value \ Description 1; UV-Vis; 234 nm; Equilibration 2; Reagent; 2 mL; Substrate buffer 3; UV-Vis; 234 nm; Equilibration 4; Reagent; varies; Compound 5; UV-Vis; 234 nm; Equilibration 6; Reagent; 50-200 nM; Enzyme 12-hLO 7; UV-Vis; 234 nm; Enzymatic reaction Step \ Notes 1; Blank cuvette to air. 2; 10 uM AA, 25 mM HEPES, 0.01% Triton X-100, pH 8. 3; No change in absorbance ensured. 4; Compound vehicle or compound in various concentrations depending on potency. 5; No change in absorbance ensured. 6; Enzyme concentration to achieve reaction rate between 0.02 and 0.04 AU/s. 7; Enzymatic reaction visualized until completion.
As to `Cc1ccc(C(=O)Nc2nnc(-c3ccco3)o2)cc1`, the result was inactive. As for `Cc1ccc(C(=O)Nc2nnc(-c3ccco3)o2)cc1C`, the call was inactive. Regarding `Cc1cc(Cl)cc(Cl)c1OCC(=O)NCc1ccco1`, the Potency is 88.6 µM (active).

Regarding `Oc1ccc(C2=Nn3c(nnc3-c3ccco3)SC2)cc1O`, the Potency is 39.1 µM (active). Take `COc1cc(CNc2ccc(O)cc2)cc(Br)c1OCc1ccccc1F`: the compound was called inactive. As to `Oc1ccccc1-c1cc(-c2ccc3c(c2)OCCO3)n[nH]1`, the Potency is 2.55 µM (active). The same measure, in the same setting: the figure for `COc1ccc(-c2[nH]ncc2-c2ccc(Cl)cc2)c(O)c1` is 6.81 µM (active).

`O=C(Nc1nnc(C2=COCCO2)o1)c1ccc(Cl)cc1`: the compound was classed as inactive.

Turning to `O=C(Nc1nnc(-c2ccc(Cl)cc2)o1)c1ccccc1Br`, the compound was classed as inactive. As to `Oc1ccc(-c2csc(-c3ccccc3)n2)cc1O`, the Potency is 0.67 µM (active).

On to `N#CC1=C(N)Oc2n[nH]c(-c3cccs3)c2C1C1CCCCC1` (stereo not given), for which the Potency is 9.33 µM (active). Regarding `Cc1ccc(S(=O)(=O)Nc2ccc(NC(=O)Nc3cccc(C(F)(F)F)c3)cc2)cc1`, the Potency was 31.5 µM (active).

With `COc1ccc(/C=C/c2nc(-c3ccccc3O)n[nH]2)cc1`, the Potency is 11.2 µM (active). The same measure, in the same setting: the figure for `Oc1ccc(-c2nc(-c3ccc(O)c(O)c3)cs2)cc1` is 0.61 µM (active); for `O=C(CSc1n[nH]c(-c2ccccc2)n1)c1ccc(O)c(O)c1` it is 5.77 µM (active); for `c1ccc(-c2nc(NCc3cccnc3)c3oc4ccccc4c3n2)cc1` it is 31 µM (active).

Regarding `COc1ccc(Cc2nc(C(=O)Nc3ccc(OC)cc3)cs2)cc1`, the Potency is 8.84 µM (active). Turning to `Cc1[nH]nc(-c2ccc(O)cc2O)c1-c1ccc(Cl)cc1`, the Potency is 9.99 µM (active). Still for that read-out and setting: the figure for `Oc1ccccc1-c1cc(-c2cccc(F)c2)n[nH]1` is 4.81 µM (active); for `COc1ccc2nc(NC(=O)c3cccc(OCc4c(C)noc4C)c3)sc2c1` it is 33.6 µM (active); for `Cc1cccnc1NCc1ccc(O)c2ncccc12` it is 23.9 µM (active). On the same count and under the same terms, the figure for `CSCCC(NC(=O)c1ccc(Cl)cc1)C(=O)OCC(=O)Nc1ccc(C#N)cc1` (stereo not given) is 46.2 µM (active). For `COc1cc(CNc2ccc(N3CCCC3)cc2)ccc1OCc1ccccc1`, the compound was classed as inactive.

On to `CN(C)c1nccc(N(Cc2ccccc2)Cc2ccccc2)c1C#N`, for which the Potency is 17.7 µM (active). As to `CCc1ccc(S(=O)(=O)/N=C2/C=C(Sc3ncn[nH]3)C(=O)c3ccccc32)cc1`, the Potency is 9.52 µM (active). Turning to `CCOC(=O)CNC(c1ccccc1)c1cc(Br)ccc1NC(=O)CCN1CCOCC1` (stereo not given), the outcome was inactive.

For the compound `O=C1c2ccccc2NC(c2ccc(Cl)cc2Cl)N1O` (stereo not given), the Potency is 37.4 µM (active). The same measure, in the same setting: in the case of `Cc1[nH]nc(-c2ccc(O)cc2O)c1Oc1ccccc1` it was 15.6 µM (active); in that of `Oc1ccc(Cl)cc1-c1cc(-c2ccco2)[nH]n1`, 2.03 µM (active).

Turning to `CC(Oc1ccc(Cl)cc1Cl)C(=O)NC1=NN(c2ccccc2)C(=O)C1` (stereo not given), the Potency is 65 µM (active). The same measure, in the same setting: in the case of `Cc1ccc(NC(=O)Nc2cccs2)c(Cl)c1` it was 58.8 µM (active); in that of `CSc1ccc(S(=O)(=O)Nc2ccc(S(=O)(=O)Nc3ccc(C)cc3)cc2)cc1`, 45 µM (active); in that of `CC1=NN(c2ccc(Cl)cc2)C(=O)C1C(c1cccc(O)c1)c1c(C)[nH]n(-c2ccc(Cl)cc2)c1=O` (stereo not given), 22.8 µM (active). For `CCOC(=O)Cc1cc(=O)n(-c2nc3ccccc3s2)[nH]1`, the result was inactive. In the case of `O=C(/C=C/c1ccc(O)c(O)c1)c1ccc(S(=O)(=O)N2CCCCCC2)cc1`, the Potency was 1.31 µM (active). In the case of `CC1=NN(c2ccc(Cl)cc2)C(=O)C1C(c1ccccc1O)c1c(C)[nH]n(-c2ccc(Cl)cc2)c1=O` (stereo not given), the Potency is 20 µM (active).

Take `CCc1cc(-c2n[nH]c(C)c2Oc2ccc(C(C)C)cc2)c(O)cc1O`: the Potency is 3.87 µM (active). Still for that read-out and setting: the figure for `Oc1ccccc1-c1cc(-c2ccccc2Cl)[nH]n1` is 1.62 µM (active). In the case of `Cc1ccc(S(=O)(=O)Nc2nc(C)c(NC(=O)Nc3ccc(Cl)cc3Cl)s2)cc1`, the outcome was inactive.

`O=C(Nc1nnc(-c2ccccn2)o1)c1ccc(Br)cc1`: the outcome was inactive.
